Test results taken from publication PMC5540273 (PLoS ONE, 2017).

tested on: T1, ASK1; conditions: concentration: 1 μM, replicates: in singlicate; n = 1
T1 construct: gene MAP3K5
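Also: KINOMEscan kinase panel screen.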

Row | Structure (SMILES) | %Inh [%]
1 | O=C(Nc1n[nH]c2nc(-c3ccccc3O)ccc12)C1CC1 [SB-711880] | 0
2 | CNc1nccc(-c2ccc3c(N)n[nH]c3c2)n1 [GSK2206003] | 0
3 | O=C(Nc1n[nH]c2cc(-c3cccs3)ccc12)C1CC1 [SB-731284] | 0
4 | CC(C)(C)c1ccc(C(=O)Nc2cn3cc(-n4ccnc4)ccc3n2)cc1 | 80
5 | Cc1ccc(Nc2ccnc(Nc3ccc(C)c(F)c3)n2)cc1O.Cl [GW582868] | 0
6 | Fc1cc(Cl)ccc1Nc1ccnc2cc(-c3ccc(CN4CCOCC4)o3)ccc12 [GW560109] | 16
7 | Nc1cccc(-c2ccc3c(N)n[nH]c3c2)c1 [GSK2193613] | 0
8 | Nc1ncnc2scc(-c3ccc(NC(=O)Cc4cc(F)ccc4F)cc3)c12.O=C(O)C(F)(F)F [SB-731254-M] | 10
9 | COc1cccc(-c2nc(-c3ccccc3)[nH]c2-c2ccncc2)c1 [SB-610250] | 2
10 | Cc1cccc(Nc2nc(NCCN)ncc2C(N)=O)c1 [GSK1292139] | 0
11 | CN1CCN(Cc2ccc(NC(=O)Nc3ccc(N(C)c4ccnc(Nc5ccc(CS(C)(=O)=O)cc5)n4)cc3)cc2)CC1.Cl [GW827654] | 0
12 | CN(c1ccc(NC(=O)Nc2cccc(Cl)c2)cc1)c1ccnc(N)n1.Cl [GW830707] | 2
